# Reference: PubChem BioAssay (Tox21)
# Active and inactive are the calls of the source. A call without a number means that no potency is given here. The call rests on the fitted dose curve; in most records, active means well fitted curve in the direction sought with a large enough effect in the repeat runs; inconclusive means weak or mixed curves; inactive means flat fitted curve, though single readings scatter.
# Test: qHTS assay to test for compound auto fluorescence at 460 nm (blue) in HEK293 cell free culture (AID 720681)
# Conditions: cell-free medium, autofluorescence 405/460 nm (blue); series mostly up to 91.3 µM
# Description: U.S. Tox21 Program National Center for Advancing Translational Sciences [NCATS] NIH Chemical Genomics Center [NCGC] U.S. Environmental Protection Agency [EPA] National Institutes of Environmental Health Sciences [NIEHS] National Toxicology Program [NTP] U.S. Food and Drug Administration [FDA] Tox21 Assay Overview: Compound auto fluorescence often interferes with screening of the compound library against various biological targets and signaling pathways. Some of these compounds may have fluorophoric properties. Such properties may interfere with the assay outputs resulting in false positives and/or negatives. To decrease such complications and ensure the compound activities are relevant in terms of biological response, the Tox21 10K compound library was screened for auto fluorescence. From the fluorophores used as reporter signals in our screening assays, the auto fluorescence equivalencies of compounds against three fluorophores have been evaluated: Triamterene, Fluorescein and Rose Bengal sodium for blue, green and red fluorescence, respectively. The fluorescence intensities were measured using Excitation/Emission wavelengths at 405/460nm, 485/535nm and 540/590nm for blue, green and red labels, respectively. This assay includes the blue fluorescence data.
# Tox21 Assay Protocol Summary: 5 uL of culture medium (DMEM containing 10% FBS) per well was dispensed into black wall/clear bottom 1536-well plates using a Multidrop Combi Dispenser (ThermoFisher Scientific, Waltham, MA). After 23 nL compound or DMSO vehicle was transferred into assay plate by a pintool work station (Kalypsys, San Diego, CA), fluorescence intensities in the assay plates were measured by an Envision (PerkinElmer, Shelton, CT) plate reader using three labels for measuring blue, green and red fluorescence at […] 460, 535 and 590nm respectively.
row,Compound,Potency
1,CC(=O)Oc1ccc(C(c2ccc(OC(C)=O)cc2)c2ccccn2)cc1,inactive
2,Cc1cccc(Nc2ccccc2C(=O)O)c1C,inactive
3,NCCS(=O)(=O)O,inactive
4,C[N+](C)(C)CCO,inactive
5,CC/C=C\C/C=C\C/C=C\CCCCCCCC(=O)O,inactive
6,CN(C)C,inactive
7,Nc1ccc2c(O)cc(S(=O)(=O)O)cc2c1,inactive
8,C=CCOC(=O)C(=C)C,inactive
9,NCCN,inactive
10,Cc1ccc([N+](=O)[O-])c(C)c1,inactive
11,COCCOCCOCCO,inactive
12,CN1CCOCC1,inactive
13,CC/C(=C(/CC)c1ccc(O)cc1)c1ccc(O)cc1,inactive
14,Nc1cc(Cl)c(N)c(Cl)c1,inactive
15,CC(=O)Oc1c(C)c(C)c2c(c1C)CC[C@@](C)(CCC[C@H](C)CCC[C@H](C)CCCC(C)C)O2,inactive
16,Nc1cc([N+](=O)[O-])ccc1C(=O)O,inactive
17,CCc1cccc2c3c([nH]c12)C(CC)(CC(=O)O)OCC3 (stereo not given),inactive
18,C=C[C@@]1(C)CC(=O)[C@]2(O)[C@@]3(C)[C@@H](O)CCC(C)(C)[C@@H]3[C@H](O)[C@H](OC(C)=O)[C@@]2(C)O1,inactive
19,C/C=C/C(=O)N(CC)c1ccccc1C,inactive
20,Nc1ccc2c(c1)C(=O)c1ccccc1C2=O,inactive

row,Compound,Potency
1,CCCCCCC(C)O (stereo not given),inactive
2,CCCCCCOCCOCCO,inactive
3,CN(C)/N=N/c1nc[nH]c1C(N)=O,inactive
4,CCCCCC=O,inactive
5,CC(C)=CCO,inactive
6,CC(=O)[C@H]1CC[C@H]2[C@@H]3CC=C4C[C@@H](O)CC[C@]4(C)[C@H]3CC[C@]12C,inactive
7,CCCCCCCC/C=C\CCCCCCCC(=O)O,inactive
8,[Na+],inactive
9,CCC(=O)O[C@H]1[C@H](O[C@@H]2[C@@H](C)[C@H](O[C@H]3C[C@@](C)(OC)[C@@H](O)[C@H](C)O3)[C@@H](C)C(=O)O[C@H](CC)[C@@](C)(O)[C@H](O)[C@@H](C)C(=O)[C@H](C)C[C@@]2(C)O)O[C@H](C)C[C@@H]1N(C)C,inactive
10,O=Cc1ccccc1C=O,inactive
11,O=C(O)COCCN1CCN(C(c2ccccc2)c2ccc(Cl)cc2)CC1 (stereo not given),inactive
12,COc1ccc(C(=O)c2ccccc2O)c(O)c1,inactive
13,Cc1ccc(S(=O)(=O)NCl)cc1,inactive
14,CCCCCC1C(=O)CCC1CC(=O)OC (stereo not given),inactive
15,COc1ccc(-c2coc3cc(O)cc(O)c3c2=O)cc1,inactive
16,Cc1ccc(/C(=C\CN2CCCC2)c2ccccn2)cc1,inactive
17,Cc1ccc(S(=O)(=O)O)cc1C,inactive
18,CCCN1C=CN(C)C1,inactive
19,C[C@]12CC[C@@H]3c4ccc(O)cc4CC[C@H]3[C@@H]1CC[C@@H]2O,inactive
20,CC(C)[C@@H]1CC[C@@H](C)CC1=O,inactive
